Screens (PubChem)
The list is not random: actives were taken first. Their share in the collection is about 1.9%.
Giardia killer: Giardia lamblia killing | Giardia lamblia trophozoite viability | activity change, % at 7.66 µM, hits read low | 340,000 compounds, 0.15% hits; in the data active = activity change below about -80%; inconclusive = between about -30% and that limit;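 note: parasites exposed to compound for two days anaerobically before the ATP read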
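Media and compound were dispensed first, then trophozoites at 100 cells/well; plates sat 48 hrs at 37 deg C without oxygen before ATP luminescence reagent was added and read after 15-30 min at room temperature.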
RXFP1 antagonist: antagonists of human relaxin receptor RXFP1; AID 1259400; HEK293-RXFP1, relaxin-stimulated cAMP HTRF, 30 min; hits give low values; 350,000 compounds, 0.59% hits; activity change, negative = inhibition, % at 57.5 µM;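 active = activity change of -60% or lower, but not beyond a set lower limit; inconclusive = change between -60% and -40%, or beyond the set limit; inactive = change above -40%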
IL2 activator: IL-2 activation; IL-2 activation reporter assay, cell-based qHTS; stimulated with anti-CD3/CD4/CD28 beads; in transgenic mouse T cells; activation, % (series mostly up to about 46 µM); 360,000 compounds, 0.065% hits; AID 652025; in the data active = activation above about 50%; inconclusive = mostly about 30% to 49%
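Unstimulated transgenic mouse T cells, 750 per well, received compound and, after 60 minutes, anti-CD3/anti-CD4 bead plus anti-CD28 stimulation. EGFP and DsRed were quantified after 18 hours.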
RXFP1 ag: agonists of human relaxin receptor RXFP1; HEK293T-RXFP1 cAMP TR-FRET, 30 min; response scale: percent of porcine relaxin response, buffer zero; 370,000 compounds, 0.3% hits; AID 2676; Potency, µM (titrated, usually from 57.5 µM), most hits filed as activators; note: nearly all actives have a fitted effect of over 60% in size
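cAMP rise read by TR-FRET after 30 min, 37C compound exposure (up to 58 uM) in RXFP1-transfected HEK293 cells with Ro 20174 present. EC50 from Hill-equation fits, with 29 nM porcine relaxin as 100% and buffer as basal.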
BRCA1 expr up: BRCA1 expression activation; MCF7-BRCA1-FFLuc reporter, luminescence, 48 h; response scale: scaled: vehicle 0%, 10 µM genistein 100%; Potency, µM (highest dose often 46.1 µM), most hits filed as activators; 380,000 compounds, 1.1% hits; note: nearly all actives have a fitted effect of over 80% in size
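Activators of BRCA1 expression were detected as increased firefly luciferase luminescence in engineered MCF7 cells after 48 h compound incubation. Signals were scaled to genistein 10 microM as full activation.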
NPSR antag: blocks cAMP signaling of the human neuropeptide S receptor; Q6W5P4; CHO-NPSR cells, cAMP TR-FRET, antagonist mode; Potency, µM (highest dose often 38.3 µM), actives largely listed as inhibitors; 220,000 compounds, 1% hits; note: nearly all actives have a fitted effect of over 50% in size
Target sequence (Q6W5P4 whole entry, looked up): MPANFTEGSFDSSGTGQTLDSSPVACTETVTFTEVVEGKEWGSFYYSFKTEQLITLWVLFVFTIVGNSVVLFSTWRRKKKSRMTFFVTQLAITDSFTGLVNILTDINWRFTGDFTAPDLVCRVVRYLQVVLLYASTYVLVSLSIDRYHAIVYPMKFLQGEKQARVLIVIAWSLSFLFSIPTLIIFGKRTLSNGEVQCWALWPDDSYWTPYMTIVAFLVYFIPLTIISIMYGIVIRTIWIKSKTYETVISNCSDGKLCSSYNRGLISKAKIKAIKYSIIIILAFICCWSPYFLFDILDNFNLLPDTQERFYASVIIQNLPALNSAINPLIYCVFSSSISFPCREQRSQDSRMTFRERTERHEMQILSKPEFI
Hits are given with their value. Unless noted, calls come from the whole dose curve; as a rule, active = well fitted curve in the direction sought with a large enough effect; inconclusive = small, poorly fitted or top-dose-only effect, or another doubt; inactive = no such curve, though single readings can be large; an effect the other way counts as inactive or inconclusive.

Results for O=c1[nH]c(/C=C/c2ccc(Br)cc2)nc2ccccc12 ?
Giardia killer: inconclusive; RXFP1 antagonist: inactive; IL2 activator: inactive; RXFP1 ag: inconclusive; BRCA1 expr up: inconclusive

What do the screens show for `Cn1c(/C(C#N)=C(\O)c2ccc(Cl)s2)nc2ccccc21`?
Giardia killer: inactive; RXFP1 antagonist: inactive; IL2 activator: inactive; RXFP1 ag: inactive; BRCA1 expr up: inactive

How did Clc1ccc(-c2cccs2)nn1 do in these assays?
Giardia killer: inactive; RXFP1 antagonist: inactive; IL2 activator: inactive; RXFP1 ag: inactive; BRCA1 expr up: inactive; NPSR antag: inactive

How did COc1cccc(N2CCN(C(=O)c3cnn(-c4ccccc4Cl)c3C3CCN(C(=O)OC(C)(C)C)CC3)CC2)c1 do in these assays?
RXFP1 antagonist: inactive; RXFP1 ag: inactive

Results for Cc1ccc2occ(CC(=O)Nc3ccc(Cl)c(C(F)(F)F)c3)c2c1 ?
RXFP1 antagonist: inactive; RXFP1 ag: inactive

What do the screens show for `Cc1ccc2nc(NC(=O)Cc3cccs3)sc2c1`?
Giardia killer: inactive; RXFP1 antagonist: inactive; IL2 activator: inactive; RXFP1 ag: inactive; BRCA1 expr up: inactive; NPSR antag: inactive

What do the screens show for `O=C(NCc1ccccc1Br)C1CCCN(C(=O)N2CCOc3ccccc32)C1` (stereo not given)?
RXFP1 antagonist: inactive; RXFP1 ag: inactive

What do the screens show for `COc1ccc(-c2nnc(SCC(=O)N(C)Cc3ccccc3)o2)cc1OC`?
RXFP1 ag: inactive; BRCA1 expr up: inactive

Results for Oc1cc(Nc2ccc(N3CCCCC3)cc2)cc2cccnc12 ?
RXFP1 ag: inactive

What do the screens show for `O=C(O)/C=C/c1ccc([N+](=O)[O-])o1`?
Giardia killer: inactive; RXFP1 antagonist: inactive; IL2 activator: inactive; RXFP1 ag: inactive; BRCA1 expr up: inactive; NPSR antag: inactive

Results for Cc1ccc(C(=O)N/N=C\c2ccccc2[N+](=O)[O-])cn1 ?
Giardia killer: inactive; RXFP1 antagonist: inactive; IL2 activator: inactive; RXFP1 ag: inactive; BRCA1 expr up: 4.47µM; NPSR antag: inactive

How did CN(C)CCC(=O)N1C/C(=C/c2ccccc2)C(=O)/C(=C\c2ccccc2)C1 do in these assays?
Giardia killer: inactive; RXFP1 antagonist: -113.5; IL2 activator: inactive; BRCA1 expr up: inactive

What do the screens show for `Cc1cccc2sc(NNC(=O)C3=COCCO3)nc12`?
Giardia killer: inactive; RXFP1 antagonist: -61; IL2 activator: inactive; RXFP1 ag: inactive; BRCA1 expr up: inactive; NPSR antag: inactive

What do the screens show for `CCCCOc1ccc(C(=S)N2CCC(C(N)=O)CC2)cc1`?
Giardia killer: inactive; RXFP1 antagonist: inactive; IL2 activator: inactive; RXFP1 ag: inactive; BRCA1 expr up: 4µM; NPSR antag: inactive

What do the screens show for `O=C(CSc1cn(CCNC(=O)c2cccc(C(F)(F)F)c2)c2ccccc12)Nc1ccc2c(c1)OCCO2`?
RXFP1 ag: inactive; BRCA1 expr up: inactive

How did Cc1cc(-c2ccco2)c(C#N)c2nc3ccccc3n12 do in these assays?
Giardia killer: inactive; RXFP1 antagonist: inactive; IL2 activator: inactive; RXFP1 ag: inactive; BRCA1 expr up: 2.8µM; NPSR antag: inactive

What do the screens show for `Cc1ccc(CNC(=O)COc2ccc(C)nc2[N+](=O)[O-])cc1`?
Giardia killer: inactive; RXFP1 antagonist: inactive; IL2 activator: inactive; RXFP1 ag: inactive; BRCA1 expr up: inactive; NPSR antag: inactive

Results for Cc1ccc(C(=O)COC(=O)c2cccc(NC(=O)c3ccc([N+](=O)[O-])cc3[N+](=O)[O-])c2)cc1 ?
Giardia killer: -100.7; RXFP1 antagonist: inactive; IL2 activator: inactive; RXFP1 ag: inactive; BRCA1 expr up: inactive; NPSR antag: inactive

Results for CN(C)CCCN=c1cc(-c2ccccc2)oc2ccc(Cl)cc12 ?
Giardia killer: -86; RXFP1 antagonist: inactive; IL2 activator: inactive; RXFP1 ag: inactive; BRCA1 expr up: 11µM; NPSR antag: inactive

What do the screens show for `CCOC(=O)CC(=O)CSc1ncnc2c1cnn2-c1ccccc1`?
Giardia killer: inactive; RXFP1 antagonist: inactive; IL2 activator: inactive; RXFP1 ag: inactive; BRCA1 expr up: 6.3µM; NPSR antag: inactive
